Patent US20040171041, “Preparation and use of single-stranded transcription substrates for synthesis of transcription products corresponding to target sequences” (published 2004)

target: T1, mini-vRNAP (N4 virion RNA polymerase transcriptionally active domain, His-tagged) (Bacteriophage N4, UniProt Q859P9 SEQ:38-1143); assay: filter; further one order of magnitude reduction versus -2 pairing; details: tags: N-terminal His6 (pBAD B leader); hairpin, extended stem; ssDNA; [NONE]
T1 sequence: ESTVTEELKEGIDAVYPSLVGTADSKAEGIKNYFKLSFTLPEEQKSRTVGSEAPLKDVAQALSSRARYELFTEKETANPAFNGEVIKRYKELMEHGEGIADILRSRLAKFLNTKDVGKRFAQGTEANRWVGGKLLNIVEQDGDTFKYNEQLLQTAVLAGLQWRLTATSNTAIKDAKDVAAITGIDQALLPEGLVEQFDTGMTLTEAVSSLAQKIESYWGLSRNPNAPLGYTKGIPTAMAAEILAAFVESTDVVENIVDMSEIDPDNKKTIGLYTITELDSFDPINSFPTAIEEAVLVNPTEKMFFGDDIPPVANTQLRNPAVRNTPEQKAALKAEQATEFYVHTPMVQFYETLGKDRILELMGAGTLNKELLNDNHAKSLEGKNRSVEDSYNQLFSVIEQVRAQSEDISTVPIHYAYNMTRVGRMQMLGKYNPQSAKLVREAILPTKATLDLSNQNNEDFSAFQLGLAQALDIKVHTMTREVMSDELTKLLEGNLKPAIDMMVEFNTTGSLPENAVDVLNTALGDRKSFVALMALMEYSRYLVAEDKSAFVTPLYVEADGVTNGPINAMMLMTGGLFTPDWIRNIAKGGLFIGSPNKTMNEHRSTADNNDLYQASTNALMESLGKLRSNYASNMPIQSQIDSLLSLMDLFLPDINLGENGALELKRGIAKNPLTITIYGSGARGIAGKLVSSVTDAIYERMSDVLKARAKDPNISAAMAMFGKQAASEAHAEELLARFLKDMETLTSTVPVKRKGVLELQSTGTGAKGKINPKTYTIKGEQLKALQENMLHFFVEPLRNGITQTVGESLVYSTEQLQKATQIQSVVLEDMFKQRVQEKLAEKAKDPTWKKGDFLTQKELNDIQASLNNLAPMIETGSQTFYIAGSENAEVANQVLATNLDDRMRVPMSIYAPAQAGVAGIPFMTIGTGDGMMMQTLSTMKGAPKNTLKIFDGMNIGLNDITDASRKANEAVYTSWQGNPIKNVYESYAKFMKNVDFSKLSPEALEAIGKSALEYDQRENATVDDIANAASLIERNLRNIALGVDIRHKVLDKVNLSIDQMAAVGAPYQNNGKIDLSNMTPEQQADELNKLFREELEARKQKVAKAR
From the text: To study the sequence determinants of promoter binding, 20 base-long promoter oligonucleotides, containing the wild-type vRNAP promoter P2 sequence and substituted at every position with a single 5-Iodo-dU, were used. Whenever substitutions were made in the stem, the corresponding pairing base was changed to A. These oligonucleotides were ³²P end-labeled and used to determine the enzyme's affinity for promoter DNAs by a filter binding assay and the ability to crosslink to mini-vRNAP upon UV irradiation at 320 nm.
The effect of changes in the stem length of the hairpin on the ability of mini-vRNAP to bind P2 promoter DNA was analyzed. […] The stem can be shortened by two base pairs without change in the binding affinity. […] No binding is observed if one more nucleotide is removed and the loop cannot form.

Sequence	binding signal
TCCAAAAGAAGCGGAGCTTCTTTTG	~1000 fold lower affinity
